Test results as given in PubChem BioAssay (NCI).
About 83,000 compounds went through this panel and 20% of them were active in at least one assay; those are over-represented in the sample as a whole.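 48-hour exposure, single concentration, 96-well plates; percent growth endpoint where 0 means no net growth. Active: below 10.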 Unmarked numbers belong to inactive results. The source made the active and inactive calls.

Each compound was assayed on M14 melanoma (assay: NCI-60 one-dose screen, 48 h (100 = growth as untreated, 0 = no growth, -100 = all killed)). Details: 10 µM.

Row | Compound | growth
1 | CCCCCCCCCCCC(=O)NCCCN(C)C | 98.1%
2 | Nc1ccc(C2=CC(c3ccc(Cl)cc3)N3C=CSC3=N2)cc1 (stereo unspecified) | -71.1% (active)
3 | CC(=O)n1nc(C(=O)OC(C)(C)C)c2cc(F)c(F)cc21 | 90.9%
4 | COC(=O)c1c(C)nc(Nc2nc3ccccc3s2)nc1-c1ccc(Cl)cc1Cl | 101%
5 | O=C(O)CCCCSCCCCC(=O)O | 103%
6 | COc1cc(-c2nc3ccc(C)cc3[nH]2)ccc1OCC(=O)N=Nc1c(O)[nH]c2ccccc12 | -72.8% (active)
7 | CC1=CSC2=NC(c3ccc(Cl)c(Cl)c3)=CC(c3ccc(Cl)cc3)N12 (stereo unspecified) | 0.183% (active)
8 | COc1ccc(Nc2ccnc(N3CCN(c4ccnc5cc(Cl)ccc45)CC3)n2)cc1 | -13.3% (active)
9 | Cn1cnc([N+](=O)[O-])c1/C=C1\Oc2ccc(Cl)cc2C1=O | 87.5%
10 | CCOC(=O)Cn1nnc(-c2ccc(OCc3ccccc3F)cc2)n1 | 75.1%
11 | COc1ccc(/C(CS(=O)(=O)c2ccccc2)=N\O)cc1 | 109%
12 | COc1ccc(S(=O)(=O)Nc2cc(/C=C\c3cc(OC)c(OC)c(OC)c3)ccc2OC)cc1 | 8.41% (active)
13 | COc1ccc2nc(C)cc(Nc3ccc(Cl)cc3)c2c1 | 100%
14 | COc1cc(-c2nc3ccc(C)cc3[nH]2)ccc1OCc1nnc(-c2ccc(CC(C)C)cc2)o1 | 104%
15 | Cc1noc(C)c1-c1ccc2nc(NC(=O)[C@H]3CCN(C#N)C3)cn2c1 | 77.9%
16 | COc1ccc(COC(=O)CC(C)C)cc1 | 99.6%
